# In the supplement of paper PMC12340641:
# Over roughly 1,000 compounds, “relative growth in counter assay (no AraC = 100%, AraC + DMSO = 0%)” has its median near -1.1; the highest 2% begin near 20. Only a selection was taken, and the highest values are over-represented in it overall.
# System: HEK293FT dCK*-only
# Test: relative growth in counter assay (no AraC = 100%, AraC + DMSO = 0%); higher = more growth rescue independent of IKZF1
# Details: compound concentration: 5 uM; AraC concentration: 0.3 uM; overnight pretreatment + 4 days AraC
# Method: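 Growth recovery screen of the molecular-glue-like (Specs) library. HEK293FT cells expressing a dCK*-IKZF1 fusion (primary) or dCK* alone (counter) were pretreated overnight with compound at 5 uM, then given 0.3 uM AraC for 4 days. Hoechst nuclei were counted by imaging. Primary: normalised to pomalidomide (100%) and DMSO (0%), mean of 2 replicates. Counter: normalised to no-AraC (100%) and AraC+DMSO (0%), single replicate.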
row,Structure (SMILES),relative growth in counter assay [%]
1,O=C1CCCC/C1=C/Nc1ccc(S(=O)(=O)Nc2cnc3ccccc3n2)cc1,-1.17
2,COc1cccc(OC)c1C(=O)Nc1ccc(S(=O)(=O)Nc2nccc(C)n2)cc1,-1.58
3,Cc1ccccc1N1C(=O)c2ccc(Oc3ccc(N)cc3)cc2C1=O,12.7
4,Cc1csc(Nc2cccc(C3CCCN3C(=O)c3cn4cc(Cl)ccc4n3)n2)n1 (stereo not drawn),22.3
5,CC(=O)Nc1ccc(-c2csc(Nc3ccc(Cl)cn3)n2)cc1,-4.91
6,CCCc1cnc(Nc2cccc(C3CCN(C(=O)C(C)(C)NC(=O)COC)CC3)n2)s1,-2.68
7,CC(C)CC(C(=O)Nc1ccc(S(=O)(=O)Nc2ccccn2)cc1)N1C(=O)c2ccccc2C1=O (stereo not drawn),0.21
8,Cc1ccc(OCC(=O)Nc2ccc(S(=O)(=O)Nc3cc(C)nc(C)n3)cc2)c(C)c1,-2.7
9,Cn1nccc1/C=C/C(=O)N1CCCC(c2csc(Nc3ccccn3)n2)C1 (stereo not drawn),29
10,COc1ccccc1OCC(=O)Nc1ccc(S(=O)(=O)Nc2nc(C)cc(C)n2)cc1,-7.04
11,Cc1cnc(Nc2cccc(C3CCN(C(=O)C4(NC(=O)C(C)C)CCCCC4)CC3)n2)s1,-24.4
12,Cc1cnc(Nc2cccc(C3CN(C(=O)C45CC6CC(CC(C6)C4)C5)CCO3)n2)s1 (stereo not drawn),-1.75
13,COC(C)(C)C(=O)N1CCOC(c2cccc(Nc3ncc(C)s3)n2)C1 (stereo not drawn),-13
14,Cc1cnc(Nc2cccc(C3CCN(C(=O)C4CCC(=O)N4)CC3)n2)s1 (stereo not drawn),-24.6
15,COc1ccc(NC(=O)CN2CCC(c3cccc(Nc4nc(C)cs4)n3)CC2)cc1,13.8
16,COc1ccc(CCC(=O)N2CCOC(c3cccc(Nc4nc(C)cs4)n3)C2)cc1 (stereo not drawn),19.5
17,O=C(COc1ccc(F)cc1)N1CCC(c2cccc(Nc3nccs3)n2)CC1,6.47
18,Cc1cnc(Nc2cccc(C3CN(C(=O)Cc4ccccc4)CCO3)n2)s1 (stereo not drawn),-5.45
19,Cc1cnc(Nc2cccc(C3CN(C(=O)C(C)(C)C)CCO3)n2)s1 (stereo not drawn),-10.3
20,COCC(=O)N1CCCC1c1cccc(Nc2ncc(C)s2)n1 (stereo not drawn),0.29
21,Cc1ccc(CC(=O)N2CCOC(c3cccc(Nc4nccs4)n3)C2)cc1C (stereo not drawn),-4.97
22,Cc1csc(Nc2cccc(C3CCCN3C(=O)c3ccc4c(c3)CCCN4C)n2)n1 (stereo not drawn),13.3
23,O=C1CCC(N2C(=O)c3cccc(N4CCC(C(=O)O)CC4)c3C2=O)C(=O)N1 (stereo not drawn),3.86
24,CCN1CC(C(=O)N2CCC(c3cccc(Nc4ncc(C)s4)n3)CC2)CC1=O (stereo not drawn),-1.29
25,NC(=O)CN1CCC(Cc2cccc(Nc3nccs3)n2)CC1,-23.2

row,Structure (SMILES),relative growth in counter assay [%]
1,Cc1csc(Nc2cccc(C3CN(C(=O)CCC4CCCC4)CCO3)n2)n1 (stereo not drawn),32.3
2,Cc1cc(C)nc(NS(=O)(=O)c2ccc(NC(=O)CSc3nnnn3-c3ccccc3)cc2)n1,1.47
3,O=C(/C=C/c1ccccc1)N1CCCC(c2csc(Nc3ccccn3)n2)C1 (stereo not drawn),34.8
4,CC(=O)N1CCC(Cc2cccc(Nc3nc(C)cs3)n2)CC1,24.3
5,COc1ccc2[nH]c3nc(SCC(=O)Nc4cccc(F)c4)nnc3c2c1,-13.9
6,CC(C)(C)c1ccccc1OCC(=O)Nc1ccc(S(=O)(=O)Nc2ncccn2)cc1,-1.93
7,O=C1c2ccc(Oc3ccc(NC(=O)C(F)(F)F)cc3)cc2C(=O)N1c1ccc(O)cc1,-3.44
8,Cc1cnc(Nc2cccc(C3CN(C(=O)C4CC4c4ccc(Cl)cc4)CCO3)n2)s1 (stereo not drawn),28.7
9,CCCCc1cnc(Nc2cccc(C3CCN(C(=O)C4(C)CCCN4C(=O)OC(C)(C)C)CC3)n2)s1 (stereo not drawn),5.27
10,O=[N+]([O-])c1ccc(S(=O)(=O)Nc2ccc(S(=O)(=O)Nc3ncccn3)cc2)cc1,0.33
11,Cc1cnc(Nc2cccc(C3CCN(CC(=O)N4CCC(C)CC4)CC3)n2)s1,-9.8
12,CC(=O)Nc1ccc(-c2csc(Nc3cccc(C)n3)n2)cc1,5.34
13,CC(=O)N1CCC(Cc2cccc(Nc3nccs3)n2)CC1,-8.99
14,Cc1cccc(OCC(=O)Nc2ccc(S(=O)(=O)Nc3nc(C)cc(C)n3)cc2)c1,-12
15,Cc1ccc2[nH]nc(C(=O)N3CCCC3c3cccc(Nc4nc(C)cs4)n3)c2c1 (stereo not drawn),2.1
16,NCC(=O)N1CCC(c2cccc(Nc3ncc(Cl)s3)n2)CC1,-23.9
17,Cc1cnc(Nc2cccc(C3CCN(C(=O)C4CCC4)CC3)n2)s1,-21
18,Cc1cnc(NC(=O)CN2CCC(c3cccc(Nc4nc(C)c(C)s4)n3)CC2)s1,24.2
19,COCC(C)NC(=O)CN1CCC(c2cccc(Nc3ncc(C)s3)n2)CC1 (stereo not drawn),-1.08
20,CNC(=O)C(c1cccc(Nc2ncc(C)s2)n1)C1CCN(C(=O)c2cccc(Cl)c2F)CC1 (stereo not drawn),-0.24
21,Cc1cc(C)nc(NS(=O)(=O)c2ccc(NC(=O)CSc3nc(C)cc(C)n3)cc2)n1,-6.83
22,Cc1cnc(Nc2cccc(C3CN(C(=O)C4CCCC(C)C4)CCO3)n2)s1 (stereo not drawn),-12.6
23,COc1ccc(N2C(=O)c3ccc(Oc4ccccc4)cc3C2=O)cc1,-22.4
24,COC(=O)C(c1cccc(Nc2ncc(C)s2)n1)C1CCN(C(=O)C2(NC(=O)OC(C)(C)C)CCCCC2)CC1 (stereo not drawn),9.03
25,CC(=O)Oc1cccc(N2C(=O)c3ccc(Oc4ccc(N)cc4)cc3C2=O)c1,-2.02

row,Structure (SMILES),relative growth in counter assay [%]
1,O=S(=O)(Cc1ccccc1)Nc1ccc(S(=O)(=O)Nc2ncccn2)cc1,5.8
2,Cc1cc(C)c2[nH]c3nc(SCC(=O)Nc4cccc(Cl)c4C)nnc3c2c1,-20.1
3,Cn1nccc1/C=C/C(=O)N1CCCC1c1csc(Nc2ccccn2)n1 (stereo not drawn),-0.93
4,Cc1cnc(Nc2cccc(C3CN(C(=O)CCOc4cccc(F)c4)CCO3)n2)s1 (stereo not drawn),19.7
5,Cc1cnc(Nc2cccc(C3CN(C(=O)C4CCCC4)CCO3)n2)s1 (stereo not drawn),-17
6,Cc1cnc(Nc2cccc(C3CN(C(=O)CCC4CCCCC4)CCO3)n2)s1 (stereo not drawn),-1.73
7,COc1ccc(Br)cc1/C=N/NS(=O)(=O)c1ccccc1,-21.2
8,Cc1ccnc(NS(=O)(=O)c2ccc(NC(=O)C3c4ccccc4Oc4ccccc43)cc2)n1,-3.45
9,CC(C)(C)N1CC(C(=O)Nc2ccc(S(=O)(=O)Nc3ncccn3)cc2)CC1=O (stereo not drawn),4.79
10,CC(=O)Nc1cccc(-c2csc(Nc3cccc(C)n3)n2)c1,5.94
11,CC(=O)Nc1ccc(S(=O)(=O)N(Cc2ccccc2)c2ccccn2)cc1,21
12,COCC(=O)N1CCOC(c2cccc(Nc3nc(C)cs3)n2)C1 (stereo not drawn),2.47
13,Cc1ccnc(NS(=O)(=O)c2ccc(NC(=O)c3ccco3)cc2)n1,3.62
14,CC(C)(C)c1ccccc1OCC(=O)Nc1ccc(S(=O)(=O)Nc2ccccn2)cc1,4.41
15,Cc1cc(C)cc(OCC(=O)Nc2ccc(S(=O)(=O)Nc3cc(C)nc(C)n3)cc2)c1,7.68
16,CN(CC(=O)N1CCOC(c2cccc(Nc3nccs3)n2)C1)Cc1ccccc1F (stereo not drawn),0.79
17,O=C(C1CCCCC1)N1CCC(c2cccc(Nc3nccs3)n2)CC1,-10.8
18,O=C(O)CCOCCOCCOCCNc1cc2c(cc1F)C(=O)N(C1CCC(=O)NC1=O)C2=O (stereo not drawn),0.94
19,CCCc1cnc(Nc2cccc(C3CN(C(=O)C4CCCCC4)CCO3)n2)s1 (stereo not drawn),-12.3
20,Cc1cnc(Nc2cccc(C3CCN(CC(=O)Nc4c(F)cccc4F)CC3)n2)s1,-16.6
21,Cc1ccnc(NS(=O)(=O)c2ccc(NC(=O)c3ccc(-c4ccccc4)cc3)cc2)n1,0.76
22,CC(=O)Nc1ccc(C(=O)Nc2ccc(S(=O)(=O)Nc3nccc(C)n3)cc2)cc1,-3.58
23,Cc1nc(Nc2cccc(C3CCN(C(=O)c4n[nH]c5c4CCCC5)CC3)n2)sc1C,14
24,COc1cc(NS(=O)(=O)c2ccc(NCc3ccccc3O)cc2)nc(OC)n1,-0.72
25,COc1cc(NS(=O)(=O)c2ccc(NC(=O)/C=C/C(=O)O)cc2)nc(OC)n1,2.31

row,Structure (SMILES),relative growth in counter assay [%]
1,COc1ccc(Cl)cc1NC(=O)CSc1nnc2c(n1)[nH]c1ccc(F)cc12,5.27
2,CC(=O)Nc1ccc(S(=O)(=O)Nc2ccccn2)cc1,-7.51
3,CC(=O)N1CCCC1c1csc(Nc2ccccn2)n1 (stereo not drawn),6.68
4,Cc1csc(Nc2cccc(C3CN(C(=O)CCCc4ccc(F)cc4)CCO3)n2)n1 (stereo not drawn),36.2
5,COc1cccc(OC)c1C(=O)N1CCOC(c2cccc(Nc3nc(C)cs3)n2)C1 (stereo not drawn),10.3
6,Cc1ccc(OCC(=O)Nc2ccc(S(=O)(=O)Nc3ncccn3)cc2)cc1C,2.12
7,O=C(C1CCCCC1)N1CCOC(c2cccc(Nc3nccs3)n2)C1 (stereo not drawn),-5.66
8,O=C(C1CNCCO1)N1CCC(c2cccc(Nc3ncc(-c4ccccc4)s3)n2)CC1 (stereo not drawn),1.14
9,O=C(CC(c1ccccc1)c1ccccc1)Nc1ccc(S(=O)(=O)Nc2ncccn2)cc1,-1.59
10,CCCc1cnc(Nc2cccc(C3CCN(C(=O)C4CCCCN4CC(=O)O)CC3)n2)s1 (stereo not drawn),-19.3
11,CNC(=O)C1(c2cccc(Nc3ncc(C)s3)n2)CCN(C(=O)C2CCCCC2)CC1,-21.2
12,CC(=O)N1CCC(c2csc(Nc3ccc(F)cn3)n2)CC1,4.68
13,O=C(CCCOc1ccccc1)Nc1ccc(S(=O)(=O)Nc2ncccn2)cc1,2.79
14,Cc1nc(Nc2cccc(C3CN(C(=O)c4cn5cccc(C)c5n4)CCO3)n2)sc1C (stereo not drawn),2.16
15,CCCC(C)C(=O)Nc1ccc(S(=O)(=O)Nc2nccc(C)n2)cc1 (stereo not drawn),-3.64
16,CCCc1cnc(Nc2cccc(C3CCN(C(=O)C4CCCCN4CCCO)CC3)n2)s1 (stereo not drawn),-21.2
17,Cn1c(SCC(=O)Nc2ccccn2)nc2ccccc21,0.85
18,Cc1cnc(Nc2cccc(C3CN(C(=O)COc4cccc(F)c4)CCO3)n2)s1 (stereo not drawn),-7.34
19,CC(=O)N1CCCC(c2csc(Nc3ccc(C)cn3)n2)C1 (stereo not drawn),2.06
20,CCCCc1cnc(Nc2cccc(C3CCN(C(=O)[C@@H]4CCCN4CCO)CC3)n2)s1,2.3
21,Cc1ccc(Oc2ccc3c(c2)C(=O)N(c2ccc(C(N)=O)cc2)C3=O)cc1C,3.9
22,COCC(C)NC(=O)CN1CCC(c2cccc(Nc3nccs3)n2)CC1 (stereo not drawn),-1.53
23,Cc1nc(Nc2cccc(C3CN(CC(=O)N4CCC(C)CC4)CCO3)n2)sc1C (stereo not drawn),7.05
